Assay results reported in ChEMBL document CHEMBL1156829.
Over roughly 5,400 compounds, “IFI” has its median near 2; the highest 2% begin near 22. The sample as a whole holds a higher share of the highest values than the screen did.

Assay: NOVARTIS: Inhibition Frequency Index (IFI) - the number of HTS assays where a compound showed > 50% inhibition/induction, expressed as a percentage of the number of assays in which the compound was tested.
Type: functional

Structure (SMILES) | IFI
CC[n+]1c(C)cc2c([nH]c3ccccc32)c1C | 3.03%
COc1ccc(NC(=O)C2c3ccccc3C(=O)N(C3CCCC3)C2c2cccs2)cc1Cl (stereo unspecified) | 6.25%
C=CC1(C)CC23CC(C(OC(=O)c4ccccc4)c4ccnc5ccccc45)N2CCC13 (stereo unspecified) | 3.64%
COc1cccc(C(=O)Oc2ccccc2-c2nc3cc(C)ccn3c2NC(C)(C)CC(C)(C)C)c1 | 3.74%
C=CCSc1nc(N)c2c3c(sc2n1)CN(CCC)CC3 | 14%
CCN1/C(=C/c2sc3ccc(OC)cc3[n+]2CC)C=Cc2cc(OC)ccc21 | 15.4%
Cc1ccc(Nc2nc(-c3ccccn3)cs2)cc1 | 3.62%
CCCCOc1cccc(C(=O)N(Cc2cccs2)c2ccc(OC)cc2)c1 | 0%
CC[n+]1c(/C=C/C=C2\N(C)c3ccccc3C2(C)C)n(-c2ccccc2)c2cc(Cl)ccc21 | 33.3%
O=C1c2ccccc2C(=O)c2c1ccc1nonc21 | 30.8%
S=C(NN=Cc1ccccn1)NC1CC2C=CC1C2 (stereo unspecified) | 19.7%
CC(C)(C)NC(=O)C(c1cccs1)N(CCCN1CCOCC1)C(=O)c1ccc(-c2ccccc2)[nH]1 (stereo unspecified) | 3.26%
COC(=O)c1cn([C@H]2C[C@@H](C(=O)NCc3ccc(OC)cc3)N(Cc3ccsc3)C2)nn1 | 1.98%
NS(=O)(=O)c1ccc(CCNC(=O)/C=C/c2ccc3c(c2)OCO3)cc1 | 0%
CC(C)CN1C(=O)c2ccccc2C(C(=O)Nc2ccc(C(C)C)cc2)C1c1cccs1 (stereo unspecified) | 6.06%
COc1ccc(S(=O)(=O)N=C2C=C(Nc3ccc(O)cc3)C(=O)c3ccccc32)cc1 | 23.1%
CC[n+]1c(/C=C/C=C2\N(C)c3ccccc3C2(C)C)n(-c2ccccc2)c2ccc(Cl)cc21 | 21.4%
CC(=O)N(Cc1ccc(F)cc1)C1=C(NCc2ccccc2)C(=O)c2ccccc2C1=O | 23.1%
CC(C)COc1ccc(C(=O)N/C(=C/c2ccccc2)C(N)=O)cc1 | 0%
CCN1/C(=C/c2sc3ccccc3[n+]2CC)C=Cc2cc(NC(C)=O)ccc21 | 7.69%
CC(C)(C)OCCN(CC(O)CN(Cc1ccccc1)C(=O)NC(c1ccccc1)c1ccccc1)S(=O)(=O)c1ccccc1 (stereo unspecified) | 0.935%
Nc1ccc(-c2cc(N)n(-c3ccc(Oc4ccccc4)c(S(=O)(=O)O)c3)n2)cc1 | 1.83%

Structure (SMILES) | IFI
CC(=O)N(Cc1ccc(F)cc1)C1=C(NCCc2ccccc2)C(=O)c2ccccc2C1=O | 8.33%
Cc1ccnc(Nc2nc(-c3ccccn3)cs2)c1 | 24.6%
COc1ccc(C2Nc3ccc4ccccc4c3C3=C2C(=O)CC(C)(C)C3)cc1Br (stereo unspecified) | 0%
CC(=O)Nc1ccc(NC2=CC(=NS(=O)(=O)c3ccccc3)c3ccccc3C2=O)cc1 | 7.69%
COc1ccc(-c2ccc(C=NNC(=O)CNC(=O)c3ccc4c(c3)OCO4)o2)cc1Cl | 0%
COc1ccc(S(=O)(=O)N=C2C=C(Nc3ccccc3)C(=O)c3ccccc32)cc1 | 0%
N#Cc1c(-c2ccccc2)cc(N2CCN(Cc3ccc(Cl)cc3)CC2)n2c1nc1ccccc12 | 7.5%
CS[C@H]1SC[C@H]2C(=O)N(C)[C@@H](C(C)C)C(=O)OC[C@@H](NC(=O)c3cnc4ccccc4n3)C(=O)N[C@@H](C)C(=O)N(C)[C@@H]1C(=O)N(C)[C@@H](C(C)C)C(=O)OC[C@@H](NC(=O)c1cnc3ccccc3n1)C(=O)N[C@@H](C)C(=O)N2C | 34.6%
Cc1onc(-c2ccccc2)c1C(=O)N1CCC(CNc2c(-c3ccc(F)cc3)nc3ccccn23)CC1 | 5.56%
CCC1=[N+](C)c2cccc3cccc(c23)N1C | 3.12%
COc1ccc2cc(CNCCc3cccc(Cl)c3)c(N3CCC(=O)N(CCN(C)C)CC3)nc2c1 | 9.73%
Cc1ccc(Cn2c(N3CCC(C(=O)NCc4ccccn4)CC3)nc3ccccc32)cc1 | 0%
CCOC(=O)C1CCN(C(=O)c2cc(C(C)(C)C)nn2Cc2ccc(Cl)cc2Cl)CC1 | 1.63%
CCN1/C(=C/C=C/c2sc3ccccc3[n+]2CC)Sc2ccccc21 | 21.7%
CCCN1/C(=C/c2sc3ccccc3[n+]2CC)C=Cc2ccccc21 | 23.1%
COc1ccc(-c2c[n+](CC(=O)O[C@H]3C[C@H](C)CC[C@@H]3C(C)C)c3n2CCCCC3)cc1 | 21.9%
COc1cccc(N2C(=O)/C(=C/c3cccnc3)SC2=S)c1 | 0%
Cc1cccc(C)c1NC(=O)N1CCN(C(=O)c2nc(-c3ccccc3)nc(C)c2C(=O)OC(C)C)CC1C (stereo unspecified) | 2.8%
CC1(C)C(=O)C2(CCCCC2)C(=O)OC1/C=C/c1ccccc1 (stereo unspecified) | 1.49%
c1ccc(CSc2nc3ccncc3[nH]2)cc1 | 0%
CCN1C(=Cc2sc3ccc(Cl)cc3[n+]2CC)C=Cc2cc(OC)ccc21 | 15.4%
CC[n+]1c(/C=C/C=C2\N(C)c3ccccc3C2(C)C)n(CCCOC(C)=O)c2ccccc21 | 14.3%

Structure (SMILES) | IFI
CC(C)C[C@@H](NC(=O)[C@H](C)NC(=O)CNC(=O)[C@@H](NC=O)C(C)C)C(=O)N[C@@H](C)C(=O)N[C@@H](C(=O)N[C@H](C(=O)N[C@@H](C(=O)N[C@@H](Cc1c[nH]c2ccccc12)C(=O)N[C@H](CC(C)C)C(=O)N[C@@H](Cc1c[nH]c2ccccc12)C(=O)N[C@H](CC(C)C)C(=O)N[C@@H](Cc1c[nH]c2ccccc12)C(=O)N[C@H](CC(C)C)C(=O)N[C@@H](Cc1c[nH]c2ccccc12)C(=O)NCCO)C(C)C)C(C)C)C(C)C | 27.6%
O=C(C1=C(O)C(=O)N(CCCn2ccnc2)C1c1ccccc1[N+](=O)[O-])c1ccccc1 (stereo unspecified) | 0%
CCN1C(=Cc2sc3cc(NC(C)=O)ccc3[n+]2CC)C=Cc2cc(C)ccc21 | 7.69%
C[n+]1c(C=CNc2ccccc2)n(-c2ccccc2)c2ccc(Cl)cc21 | 12.5%
CCN1C(=Cc2ccc3c4ccoc4ccc3[n+]2CC)C=Cc2c1ccc1occc21 | 28.6%
Cc1cc(/C=C2/SC(=S)N(CC(=O)O)C2=O)c(C)n1-c1ccccc1 | 0%
Cc1ccccc1CN1CCN(C/C=C/c2ccccc2)CCC1=O | 0.962%
COc1ccc(S(=O)(=O)N=C2C=C(Nc3ccccc3OC)C(=O)c3ccccc32)cc1 | 23.1%
Brc1ccc(-c2n(Cc3ccccc3)c3ccccc3[n+]2Cc2ccccc2)o1 | 15.4%
Oc1ccc(C=NN=C(Nc2ccccn2)c2ccccn2)c(O)c1 | 23.1%
CC1(C)C2CCC(C2)C1(C)NC(=S)NN=Cc1ccccn1 (stereo unspecified) | 26%
COc1cc(C2C(C(=O)OCC(C)C)=C(C)NC3=C2C(=O)CC(c2ccccc2)C3)cc(Br)c1O (stereo unspecified) | 4.65%
CCOc1ccc(-c2nc(NC(=O)CS(=O)(=O)c3ccccc3)sc2C)cc1 | 0%
CC(=O)N(C1=C(N2CCOCC2)C(=O)c2ccccc2C1=O)c1cccc(Cl)c1 | 0%
CCN1/C(=C/c2sc3ccc(-c4ccccc4)cc3[n+]2CCO)C=Cc2ccccc21 | 7.14%
CCN1/C(=C/c2sc3cc(OC)c(OC)cc3[n+]2CC)C=Cc2ccccc21 | 23.1%
COc1cc2c(OC3OCC(OC)C(OC)C3O)c3c(c(-c4ccc5c(c4)OCO5)c2cc1OC)C(=O)OC3 (stereo unspecified) | 27.7%
C=CC[n+]1c(C=C2C=CN(C)C=C2)sc2ccccc21 | 15.4%
CC1CCC(C(C)C)C(OC(=O)Cn2c(-c3ccccc3)[n+](C)c3ccccc32)C1 (stereo unspecified) | 13.1%
CCN(CC)CCNc1nc(/C=C/c2ccc(Cl)cc2)nc2cc3ccccc3cc12 | 8.77%
O=C1N(c2ccccc2)C[C@@H]2C[C@@H](c3ccc4nonc4c3)N3CCC[C@@]123 | 7.69%
Nc1c(C(=O)NCc2ccccc2)nnn1Cc1ccc(F)cc1Cl | 0%

Structure (SMILES) | IFI
COc1ccccc1NC1=CC(=NS(=O)(=O)c2cccs2)c2ccccc2C1=O | 7.69%
Cc1ccc(CSCc2ccc(C(=O)NC3CC3)o2)cc1 | 0%
CC[n+]1c(/C=C2\C=Cc3cc(C)ccc3N2C)ccc2cc(C)ccc21 | 15.4%
CCCC[n+]1c(C=C2C=Cc3ccccc3N2CC)sc2ccccc21 | 11.1%
N#CC(c1ccc(C(F)(F)F)cc1)c1ccc2c(C(F)(F)F)cc(C(F)(F)F)nc2n1 (stereo unspecified) | 26.3%
c1ccc(Nc2nc(-c3ccccn3)cs2)nc1 | 18.1%
COc1ccc(CCNc2nc(NCCCn3ccnc3)ncc2C(=O)NCC(C)C)cc1OC | 1.92%
Cc1ccc(-c2cc(-c3cc(Cl)ccc3O)on2)cc1 | 0%
Cc1ccn2c(NC(C)(C)CC(C)(C)C)c(-c3ccccc3OC(=O)c3ccc(C)c([N+](=O)[O-])c3)nc2c1 | 3.74%
Cc1oc2c(cc(NS(=O)(=O)c3ccc(F)cc3)c3ccccc32)c1C(=O)OCc1ccccc1 | 0%
COc1ccc(OC)c(C2CC(=O)C3=C(C2)NC(=O)CC3c2ccc([N+](=O)[O-])cc2)c1 (stereo unspecified) | 0%
O=C(Nc1ccc2oc(-c3cccc4ccccc34)nc2c1)c1ccc([N+](=O)[O-])o1 | 7.14%
O=c1cc[nH]c2cc(N3CCCCCC3)c(F)cc12 | 0%
CCC(c1nc2ccccc2c(=O)n1CC)N1CCN(C(=O)Nc2ccccc2C(F)(F)F)CC1 (stereo unspecified) | 2.08%
CC[n+]1c(/C=C/C=C2\N(C)c3ccccc3C2(C)C)n(-c2ccccc2)c2ccc(C)cc21 | 21.4%
CCN1/C(=C/c2sc3ccc(OC)cc3[n+]2CC)C=Cc2cc(C)ccc21 | 23.1%
CCN1/C(=C\C=C2/SC(=S)N(c3ccccc3)C2=O)C(C)(C)c2cc(-c3ccccc3)ccc21 | 25%
CCOC(=O)c1c(-c2ccc3c(c2)OCO3)[nH]c2cccc(OC)c2c1=O | 0%
CC[n+]1c(C=CC=C2N(C)c3ccccc3C2(C)C)sc2ccccc21 | 28.6%
CC[C@@H](C(=O)[C@@H](C)C(O)[C@H](C)CCc1ccc(C)c(O)c1C(=O)O)C1O[C@](CC)(C2CC[C@](O)(CC)[C@H](C)O2)C[C@@H]1C (stereo partly specified) | 9.84%
